The record followed here is the supplement of paper PMC7156485.

Molecules are shown by their SMILES. ± gives the standard deviation of the averaged measurements.

Common to all, as to conditions: concentration: 10 µM; 24 h
Experiment [1] relates to HCC1569. Nature of the experiment: cell number relative to DMSO (% of DMSO); higher = more cells (less growth inhibition / toxicity). The method, boiled down:
(§1)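 H1.0 nuclear intensity or cell number is stated as percent of the plate control, based on the median of replicates, and HCC1569 values were smoothed for positional effects. These came from HCC1569 and TDF cells treated with compounds at 10 µM for 24 h at 37 °C in triplicate, then fixed in 3.7% formaldehyde and stained with a rabbit anti-H1.0 antibody, an AlexaFluor 647 secondary and DAPI.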

The subject of experiment [2] is TDF. The description is as above. A digest of the protocol:
as §1

The subject of experiment [3] is TDF. Kind of experiment: H1.0 immunofluorescence intensity relative to DMSO (% of DMSO); higher = stronger H1.0 induction, active = 120 or more. A digest of the protocol: as §1
For experiment [4], the system named is HCC1569. Nature of the experiment: H1.0 immunofluorescence intensity relative to DMSO (% of DMSO); higher = stronger H1.0 induction, active = 140 or more. The method, boiled down:
as §1
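Throughout, for H1.0 immunofluorescence intensity relative to DMSO: TDF is a line of transformed human dermal fibroblasts of mesenchymal origin.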
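Throughout, for cell number relative to DMSO: TDF denotes transformed human dermal fibroblasts of mesenchymal origin.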

For the compound `COc1cc(C(=O)OCCCCN=C(N)N)cc(OC)c1O`, the cell number with HCC1569 [1] came out at 103; with TDF [2], 95.8. The H1.0 immunofluorescence intensity is 102 (inactive) in the experiment on TDF [3] and 104 (inactive) with HCC1569 [4].
The like results for `CC(C)(C)C(=O)C(Oc1ccc(Cl)cc1)n1ccnc1` (stereo unspecified) [Climbazole] were, in that order, 99.5, 98.7, 92.2 (inactive) and 99.3 (inactive).
The like results for `O=c1cc(-c2ccc(O)c(O)c2)oc2cc(O)c(C3OC(CO)C(O)C(O)C3O)c(O)c12` (stereo unspecified) [Homoorientin] were, in that order, 101, 96.2, 100 (inactive) and 90.4 (inactive).
The like results for `COc1ccccc1OCCNCC(O)COc1cccc2[nH]c3ccccc3c12` (stereo unspecified) [Carvedilol] were, in that order, 92.6 ± 15, 104 ± 4.5, 99.3 (inactive) and 106 (inactive).
For `CN(C)CCN(Cc1cccs1)c1ccccn1.Cl` [Methapyrilene hydrochloride], the results for the cell number with HCC1569 [1] and in the experiment on TDF [2] were 112 and 95.7, respectively. The H1.0 immunofluorescence intensity in the experiment on TDF [3] is 93 (inactive); in the experiment with HCC1569 [4] it was 92.7 (inactive).
The like results for `Cc1cc2nc(NCCCO)n(CC(=O)c3cc(C(C)(C)C)c(O)c(C(C)(C)C)c3)c2cc1C` were, in that order, 67.9, 78.5, 97.1 (inactive) and 173 (active).
The like results for `COc1cccc(-c2cn(-c3ccc(CCN4CCC(O)CC4)cc3)c3ncnc(N)c23)c1` were, in that order, 45.9, 53.9, 127 (active) and 177 (active).
The like results for `COc1cc(C2CC(=O)c3c(O)cc(O)cc3O2)ccc1O` (stereo unspecified) [Homoeriodictyol] were, in that order, 97.9, 99.7, 99 (inactive) and 88.7 (inactive).
Take `CCC(CO)Nc1nc(NCc2ccccc2)c2ncn(C(C)C)c2n1` (stereo unspecified) [Roscovitine]: the cell number in the experiment with HCC1569 [1] turned out to be 93.4; with TDF [2], 99. Further, the figures for the H1.0 immunofluorescence intensity with TDF [3] and with HCC1569 [4] were 93.9 (inactive) and 103 (inactive), respectively.
